# Data reported in PubChem BioAssay (NCI).
# Compounds without any hit were thinned out: in the full panel of roughly 83,000, 20% have a hit.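 Method: cells in 96-well plates; compound added at one concentration; 48 h incubation; percent growth measured; values under 10 scored active.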 Values without a mark were called inactive. Active and inactive are the calls of the source.
# Test system: HL-60(TB) leukemia
# Test: NCI-60 one-dose screen, 48 h (100 = growth as untreated, 0 = no growth, -100 = all killed)
# Conditions: 10 µM unless noted
row,SMILES,growth
1,CC(C)(C)c1cc(/C=N\NC(=O)/C=C/C=C/c2ccc3c(c2)OCO3)c(O)c(C(C)(C)C)c1,84.1%
2,COc1ccc2c(c1)/C(=C\c1c[nH]c3ccc(OC)cc13)C(=O)N2,20.8%
3,CCCCC/C(C=C(C#N)C#N)=C/c1ccccc1,6.33% (active)
4,NCCn1cc(-c2nc(-c3c[nH]c4ncccc34)cs2)c2cc(Br)ccc21,51.1%
5,ClCc1c(Cl)c(Cl)c(Cl)c(CCl)c1Cl,80.4%
6,CCN(CC)CCOC(=O)c1ccc(NC(=O)Nc2cccc(Cl)c2)cc1,103%
7,O=C(CCN1CCCC1)c1ccc([N+](=O)[O-])cc1,-21.1% (active)
8,C#CCOc1nc(C)cc(C)c1C#N,89.5%
9,Cc1ccc(C(=O)Nc2ccc(CN3CCN(C)CC3)c(C(F)(F)F)c2)cc1C#Cc1cnc(N)c2ccc(F)cc12,-25.4% (active)
10,C=CCOc1cccc(/C=C2\SC(=Nc3ccc(O)cc3)NC2=O)c1,-16.8% (active)
11,COc1ccc(C(=O)n2nc(/C=C/c3ccc(O)c(OC)c3)cc2/C=C/c2ccc(O)c(OC)c2)cc1,-15.6% (active)
12,O=C(CCc1nnc2sc(-c3ccc(Cl)cc3Cl)nn12)c1nc2ncccc2[nH]1,3.13% (active)
13,COc1ccc(-c2ccc(-c3ccc(C(=N)N)s3)s2)cc1Cl,-41.8% (active)
14,O=C(NCCNc1nccc(-c2c(-c3cccc(O)c3)nc3sccn23)n1)c1cc(N2CCOCC2)cc(C(F)(F)F)c1,102%
15,COc1ccc(C/C(C)=C(/c2ccc(OCCN(C)C)cc2)c2ccc(OC(=O)NCc3ccccc3)cc2)cc1,45.1%
16,CCOc1ccc(C(=O)NCC(C)C)cc1,94.9%
17,FC(F)(F)c1ccc(-c2cnc(Cl)nc2N2CCC3(CC2)OCCO3)cc1,83.6%
18,CCc1ccc(CCN2C(=O)c3ccccc3C2=O)nc1,120%
19,COc1cc2oc(-c3cccc(NC(=O)c4ccc5c(c4)OCO5)c3)cc(=O)c2c(OC)c1OC,34.6%
20,CNC(=O)NCC1OC(n2cnc3c(NC(=O)Nc4ccccc4)ncnc32)C2OC(C)(C)OC12 (stereo not drawn),83.9%
21,CCCCN1CCN(c2ccc3nc(-c4ccc5nc(-c6ccc(OCC)c(OCC)c6)[nH]c5c4)[nH]c3c2)CC1,3.99% (active)
22,Oc1ccc2c(c1)CCc1ccccc1-2,103%
23,O=C(OC1CCCC1)c1ccccc1Cl,99.2%
